This is part of a sample that, as a whole, favours compounds with a hit. Of some 79,000 tested, about 15% had one in any assay. The source made the active and inactive calls. No stated cut-off is given here; in the data, active means growth inhibition above about 70%; inactive means the rest.
Assay: NCI Yeast Anticancer Drug Screen. Data for the cln2 rad14 strain (AID 165);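 further: 0% = growth equal to vehicle treated cultures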
Details: S. cerevisiae cln2 rad14 strain, at 5.0 µM (retest, dose inferred, filed as 0.5), stronger effect = higher value
Procedure, shortened: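 Growth of compound-exposed yeast (cln2 rad14 genotype) measured and expressed as inhibition relative to vehicle.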

SMILES	growth inhibition
CC(=O)OC1=CC2=CCC3C(CCC4(C)C(C(C)=O)CCC34)C2(C)CC1 (stereo unspecified)	-6% (inactive)
CCCC/C=C1/CCC(CN(C)C)C1=O (stereo unspecified)	6% (inactive)
CCN1CCC(O)(/C=C/c2ccccc2C)C(C(=O)/C=C/c2ccccc2C)C1 (stereo unspecified)	-2% (inactive)
Cc1c(Cl)ccc2c(C(O)CNCc3ccccc3)cc(-c3ccc(Cl)cc3)nc12 (stereo unspecified)	17% (inactive)
COc1ccc(C2CC(c3c(O)ccc4ccccc34)=NN2)cc1OC (stereo unspecified)	-11% (inactive)
O=c1[nH]c2c([N+](=O)[O-])cc(Cl)cc2nc1/C=C(\O)c1ccco1	-1% (inactive)
NC1c2ccccc2-c2ccc([N+](=O)[O-])cc21 (stereo unspecified)	-24% (inactive)
CN(C(=O)c1ccccc1)C1(COC(=O)c2ccccc2)CCCCC1	1% (inactive)
CCOC(=O)Nc1cc2c(cc1Br)-c1ccccc1C2O (stereo unspecified)	-2% (inactive)
O=C(/C=C(/Nc1ccccc1)C(=O)c1ccccc1)c1ccccc1	0% (inactive)
Nc1ccc2[nH]c3ccccc3c2c1	-5% (inactive)
Clc1ccc([I+]c2cccs2)cc1	33% (inactive)
CCCCCCC(C)S(=O)(=O)c1ccc(C)cc1 (stereo unspecified)	5% (inactive)
COC(=O)/C(=C/C=C(c1ccccc1)c1ccccc1)N(C(C)=O)C(C)=O	3% (inactive)
Oc1ccc(Cc2cccc(Br)c2)c(O)c1	-9% (inactive)
O=C(NNc1nc(-c2ccccc2)cs1)C(F)(F)F	50% (inactive)
Nc1nc(-c2ccc(Cl)cc2)cs1	-44% (inactive)
Cc1cc(C)nc(CCSS(=O)(=O)O)c1	-1% (inactive)
CC1(C)OC2C(COC(c3ccccc3)(c3ccccc3)c3ccccc3)OC(n3cnc4c(N)ncnc43)C2O1 (stereo unspecified)	-4% (inactive)

SMILES	growth inhibition
Oc1ccc(N=Nc2ccccc2)c(O)c1.Oc1ccc(N=Nc2ccccc2)c(O)c1.[Cu]	1% (inactive)
COC(=O)/C=N/O	7% (inactive)
C=CCCCCO/N=C/c1c2c(O)c3c(O)c(C)c4c(c3c1O)C(=O)C(C)(O/C=C/C(OC)C(C)C(OC(C)=O)C(C)C(O)C(C)C(O)C(C)/C=C/C=C(\C)C(=O)N2)O4 (stereo unspecified)	67% (inactive)
O=C(N/C(=C\c1ccc2c(c1)OCO2)c1nc2ccccc2s1)c1ccccc1	10% (inactive)
C=C1C[C@H](O)[C@H]2C(C[Se]c3ccccc3)C(=O)O[C@@H]2[C@H]2[C@H](C)C(O)C[C@@H]12 (stereo partly specified)	-2% (inactive)
CC1=C(C(=O)Nc2ccccc2C)C(c2ccccc2F)C(C(=O)Nc2ccccc2C)=C(C)N1	-2% (inactive)
COC(=O)CCC(NC(=S)N/N=C(\C)c1cnc2ccccc2n1)C(=O)OC (stereo unspecified)	10% (inactive)
CC(=O)Oc1c2c(c(OC(C)=O)c3c1n(C(C)=O)c1ccccc1n3C(C)=O)n(C(C)=O)c1ccccc1n2C(C)=O	26% (inactive)
CCOc1c(N=Nc2ccc(Cl)cc2)c(-c2ccccc2)nn1C(N)=S	-13% (inactive)
CC(=O)N(C1=CC(=O)c2ccccc2C1=O)c1ccc(Cl)cc1	52% (inactive)
O=C(C1=Cc2ccccc2OC1)N1CCN(c2cccc(Cl)c2)CC1	-6% (inactive)
Oc1c(Cl)ccc2cccnc12	98% (active)
COc1ccc2c(Cc3cc(Cl)ccc3O)cncc2c1O	3% (inactive)
CCCCCCCCCCCC1=NCC(C)N1 (stereo unspecified)	-46% (inactive)
c1ccc2c(B(c3cccc4ccccc34)c3cccc4ccccc34)cccc2c1	3% (inactive)
CC(CCOP(=O)(O)OCCC(C)CC(C)(C)C)CC(C)(C)C (stereo unspecified)	-2% (inactive)
CC(C)(C)C(=O)CC(=O)C(F)(F)C(F)(F)C(F)(F)F.[Ag]	92% (active)
Cc1ccc(S(=O)(=O)Nn2c(S)c(C#N)c(-c3ccc([N+](=O)[O-])cc3)c(C#N)c2=O)cc1	43% (inactive)
COC1=C(/C(=N/Nc2ccc([N+](=O)[O-])cc2[N+](=O)[O-])c2ccccc2)COC1=O	4% (inactive)

Same assay, conditions: S. cerevisiae cln2 rad14 strain, at 50.0 µM (retest, dose inferred, filed as 5.0), stronger effect = higher value

SMILES	growth inhibition
CC(=O)OC1=CC2=CCC3C(CCC4(C)C(C(C)=O)CCC34)C2(C)CC1 (stereo unspecified)	-13% (inactive)
CCCC/C=C1/CCC(CN(C)C)C1=O (stereo unspecified)	40% (inactive)
CCN1CCC(O)(/C=C/c2ccccc2C)C(C(=O)/C=C/c2ccccc2C)C1 (stereo unspecified)	54% (inactive)
Cc1c(Cl)ccc2c(C(O)CNCc3ccccc3)cc(-c3ccc(Cl)cc3)nc12 (stereo unspecified)	94% (active)
COc1ccc(C2CC(c3c(O)ccc4ccccc34)=NN2)cc1OC (stereo unspecified)	97% (active)
O=c1[nH]c2c([N+](=O)[O-])cc(Cl)cc2nc1/C=C(\O)c1ccco1	62% (inactive)
NC1c2ccccc2-c2ccc([N+](=O)[O-])cc21 (stereo unspecified)	-4% (inactive)
CN(C(=O)c1ccccc1)C1(COC(=O)c2ccccc2)CCCCC1	1% (inactive)
CCOC(=O)Nc1cc2c(cc1Br)-c1ccccc1C2O (stereo unspecified)	27% (inactive)
O=C(/C=C(/Nc1ccccc1)C(=O)c1ccccc1)c1ccccc1	39% (inactive)
Nc1ccc2[nH]c3ccccc3c2c1	3% (inactive)
Clc1ccc([I+]c2cccs2)cc1	97% (active)
CCCCCCC(C)S(=O)(=O)c1ccc(C)cc1 (stereo unspecified)	13% (inactive)
COC(=O)/C(=C/C=C(c1ccccc1)c1ccccc1)N(C(C)=O)C(C)=O	7% (inactive)
Oc1ccc(Cc2cccc(Br)c2)c(O)c1	99% (active)
O=C(NNc1nc(-c2ccccc2)cs1)C(F)(F)F	91% (active)
Nc1nc(-c2ccc(Cl)cc2)cs1	92% (active)
Cc1cc(C)nc(CCSS(=O)(=O)O)c1	-8% (inactive)
CC1(C)OC2C(COC(c3ccccc3)(c3ccccc3)c3ccccc3)OC(n3cnc4c(N)ncnc43)C2O1 (stereo unspecified)	89% (active)

SMILES	growth inhibition
Oc1ccc(N=Nc2ccccc2)c(O)c1.Oc1ccc(N=Nc2ccccc2)c(O)c1.[Cu]	92% (active)
COC(=O)/C=N/O	-1% (inactive)
C=CCCCCO/N=C/c1c2c(O)c3c(O)c(C)c4c(c3c1O)C(=O)C(C)(O/C=C/C(OC)C(C)C(OC(C)=O)C(C)C(O)C(C)C(O)C(C)/C=C/C=C(\C)C(=O)N2)O4 (stereo unspecified)	91% (active)
O=C(N/C(=C\c1ccc2c(c1)OCO2)c1nc2ccccc2s1)c1ccccc1	97% (active)
C=C1C[C@H](O)[C@H]2C(C[Se]c3ccccc3)C(=O)O[C@@H]2[C@H]2[C@H](C)C(O)C[C@@H]12 (stereo partly specified)	8% (inactive)
CC1=C(C(=O)Nc2ccccc2C)C(c2ccccc2F)C(C(=O)Nc2ccccc2C)=C(C)N1	-6% (inactive)
COC(=O)CCC(NC(=S)N/N=C(\C)c1cnc2ccccc2n1)C(=O)OC (stereo unspecified)	10% (inactive)
CC(=O)Oc1c2c(c(OC(C)=O)c3c1n(C(C)=O)c1ccccc1n3C(C)=O)n(C(C)=O)c1ccccc1n2C(C)=O	26% (inactive)
CCOc1c(N=Nc2ccc(Cl)cc2)c(-c2ccccc2)nn1C(N)=S	87% (active)
CC(=O)N(C1=CC(=O)c2ccccc2C1=O)c1ccc(Cl)cc1	98% (active)
O=C(C1=Cc2ccccc2OC1)N1CCN(c2cccc(Cl)c2)CC1	97% (active)
Oc1c(Cl)ccc2cccnc12	97% (active)
COc1ccc2c(Cc3cc(Cl)ccc3O)cncc2c1O	-4% (inactive)
CCCCCCCCCCCC1=NCC(C)N1 (stereo unspecified)	-5% (inactive)
c1ccc2c(B(c3cccc4ccccc34)c3cccc4ccccc34)cccc2c1	98% (active)
CC(CCOP(=O)(O)OCCC(C)CC(C)(C)C)CC(C)(C)C (stereo unspecified)	45% (inactive)
CC(C)(C)C(=O)CC(=O)C(F)(F)C(F)(F)C(F)(F)F.[Ag]	99% (active)
Cc1ccc(S(=O)(=O)Nn2c(S)c(C#N)c(-c3ccc([N+](=O)[O-])cc3)c(C#N)c2=O)cc1	43% (inactive)
COC1=C(/C(=N/Nc2ccc([N+](=O)[O-])cc2[N+](=O)[O-])c2ccccc2)COC1=O	15% (inactive)
